# “And” between values parts separate entries of the source, which are not always exact repeats. Identical values can stand only once. Inconclusive results are not listed. Values without a mark were called inactive. The source made the active and inactive calls. The call rests on the fitted dose curve; in most records, active means well fitted inhibition curve with a large enough effect; inconclusive means small, poorly fitted or top-dose-only effect; inactive means no such curve, though single readings can be large or run the other way.
# Assay: Primary qHTS for inhibitors of nuclear receptor binding SET domain protein 2 (NSD2) in an RCH-ACV wild type WT cells (2C) (AID 1645877); further: nearly all actives have a fitted effect of over 70% in size
# Conditions: RCH-ACV (leukaemia line) NSD2 WT (2C) viability, CellTiter-Glo, 72 h; series mostly up to 44.9 µM; activity change, negative = cell killing: at the top concentration
# Excerpt: Assay Provider: Jonathan D. Licht, MD
# University of Florida College of Medicine, Gainesville, FL
# Mutations in epigenetic regulators are common in relapsed pediatric acute lymphoblastic leukemia (ALL). Here, we uncovered the mechanism underlying the relapse of ALL driven by an activating mutation of the NSD2 histone methyltransferase (p.E1099K). […] Correction of this mutation restored glucocorticoid sensitivity. The transcriptional response to glucocorticoids was blocked in NSD2 mutant cells due to depressed glucocorticoid receptor (GR) levels and the failure of glucocorticoids to autoactivate GR expression. […] Pre-treatment of NSD2 p.E1099K cell lines and PDX samples with PRC2 inhibitors reversed glucocorticoid resistance in vitro and in vivo.
# High-throughput drug screening of isogenic RCH-ACV cell lines was performed at the National Center for Advancing Translational Science (NCATS), National Institutes of Health as previously described (1). Briefly, isogenic RCH-ACV NSD2 p.E1099K mutant (9B) and WT cells (2C) were plated at 500 cells/well in a 1536-well plate with a 72-hour incubation with compounds prior to addition of CellTiter-Glo to assess cell viability. NCATS libraries screened include: NPC, MIPE 5.0, Kinase and NPACT. To determine compound activity in the qHTS assay, the concentration-response data for each sample was plotted and modeled by a four-parameter logistic fit yielding IC50 and efficacy (maximal response) values. The area under the curve (AUC) of the dose-response curve ensures both efficacy (magnitude of cell killing) and potency (concentration that elicits cell killing) are accounted for in the analysis of activity.
# 1. Tobie D Lee, Olivia W Lee, Kyle R Brimacombe, Lu Chen, Rajarshi Guha, Sabrina Lusvarghi, Bethilehem G Tebase, Carleen Klumpp-Thomas, Robert W Robey, Suresh V Ambudkar, Min Shen, Michael M Gottesman, Matthew D Hall. A High-Throughput Screen of a Library of Therapeutics Identifies Cytotoxic Substrates of P-glycoprotein. Mol Pharmacol. 2019, Nov;96(5):629-640.
# On the % scale 0 is the no-effect control and ±100 the full control effect.
Compound,"activity change, negative = cell killing",outcome,Potency
COc1c(C)c(OCC=C(C)C)cc2c1C(=O)NC2=O,2.42%,,
CC1CCC2(O1)C(C)(C)CC(O[C@@H]1O[C@H](CO[C@@H]3OC[C@](O)(CO)[C@H]3O)[C@@H](O)[C@H](O)[C@H]1O)CC2(C)O (stereo not given in full),,inactive [at 17.3 µM],
O=C(c1ccc(NS(=O)(=O)c2cccc3cccnc23)cc1)N1CCN(CC2CC2)CC1,-14.7%,,
Cc1cc(O)cc(Oc2cc(C)c(C(=O)O)c(O)c2)c1,1.5%,,
CC(C)c1cc2c(c(O)c1O[C@@H]1O[C@H](CO)[C@@H](O)[C@H](O)[C@H]1O)CC1(O)CCC(O)C(C)(C)C1CC2 (stereo not given in full),-5.16% [at 17.3 µM],,
O=c1c2ccccc2nc2n1CCC2O (stereo not given),-6.77% [at 91.9 µM],,
C[C@@H]1O[C@@H](O[C@H]2[C@H](OC(C#N)c3ccc(O)cc3)O[C@H](CO)[C@@H](O)[C@@H]2O)[C@H](O)[C@H](O)[C@H]1O (stereo not given in full),-13.8% [at 17.3 µM],,
O=c1ccn(C2OC(CO)C(O)C2O)c(=O)[nH]1 (stereo not given),0.606%,,
C=CC(C)(C)O[C@@H]1O[C@H](CO[C@@H]2OC[C@](O)(CO)[C@H]2O)[C@@H](O)[C@H](O)[C@H]1O,,inactive,
CC(C)(OC1OC(CO)C(O)C(O)C1O)C1CCC(O)(CO)C2CC(O)C(C)(O)C2C1 (stereo not given),,inactive [at 17.3 µM],
CC1(C)CCC(C)(C)c2cc3c(cc21)Sc1ccccc1N=C3c1ccc(C(=O)O)cc1,0.791%,,
CC1=C2C=C(CO)C(CO)CCC2(C)CCC1=O (stereo not given),4.68%,,
C#Cc1cnc2[nH]c(=O)n(C(CC)CC)c2n1,3.43%,,
COC(=O)C[C@@H]1C(C(=O)O)=CO[C@@H](O[C@@H]2O[C@H](CO)[C@@H](O)[C@H](O)[C@H]2O)/C1=C\COC(=O)/C=C\c1ccccc1,-23.9% [at 17.3 µM],,
COC(=O)[C@H](CC1C=NC=N1)NCC12CC3CC(CC(C3)C1)C2 (stereo not given in full),,inactive,
CC1CCC2(C(=O)OC3OC(CO)C(O)C(O)C3O)CCC3(C)C(=CCC4C5(C)CC(O)C(O)C(C)(C(=O)O)C5CCC43C)C2C1(C)O (stereo not given),1.03% [at 17.3 µM],,
CC(C)(O)c1ccc2c(c1)C(O)CC1C(C)(C(=O)O)CCCC21C (stereo not given),,inactive,
CC1(C)OC(=O)C(OCC2CC2)=C1c1ccc(S(C)(=O)=O)cc1,-7.53%,,
COc1cc(C)c(C(=O)O[C@H]2[C@@H](O)[C@H](n3ccc(=O)[nH]c3=O)O[C@@H]2CO)c(OC)c1,-17.5% [at 17.3 µM],,
C=C1CC2C3(C)C(OC(C)=O)CC(=O)OC(C)(C)C3C(O)C(OC(C)=O)C2(C)C2C(=O)OC(C)C(=O)C12C (stereo not given),-18.9% [at 17.3 µM],,

Compound,"activity change, negative = cell killing",outcome,Potency
CC1(C)CCC2(C(=O)OC3OC(COC4OC(CO)C(O)C(O)C4O)C(O)C(O)C3O)CCC3(C)C(=CCC4C5(C)CCC(O)C(C)(C(=O)O)C5CCC43C)C2C1O (stereo not given),,inactive [at 9.23 µM],
CC1(C)O[C@@H]2C[C@H]3[C@@H]4CCC5=CC(=O)C=C[C@]5(C)[C@H]4[C@@H](O)C[C@]3(C)[C@]2(C(=O)CO)O1,,,46.8 nM (active)
CC(=O)NCCCCn1c2c(c3ccccc31)C(=O)NCC2,-0.627%,,
CN1CC[C@@H](NC(=O)Nc2ccc(C#N)cc2)C[C@@H]1c1nc2ccccc2[nH]1,-13.5%,,
COc1cc(CC(COC2OC(CO)C(O)C(O)C2O)c2cc(/C=C/CO)cc(OC)c2O)ccc1O (stereo not given),,inactive [at 17.3 µM],
CN1CCC(c2c[nH]c3ccc(NC(=O)c4ccc(F)cc4)cc23)CC1,-4.08%,,
CC1(C)O[C@@]2(C)CC[C@@H]1C[C@@H]2OC1OC(CO)C(O)C(O)C1O (stereo not given in full),-3.13%,,
C=C(C(=O)O)C1CCC(C)C2CCC(=O)OC2(C)C1 (stereo not given),-15.3%,,
CC1OC(OC2C(C)OC(OC3C(OC(=O)/C=C/c4ccc(O)cc4)C(CO)OC(OC4(COC(=O)/C=C/c5ccc(O)cc5)OC(CO)C(O)C4O)C3OC3OCC(O)(CO)C3O)C(O)C2O)C(O)C(O)C1O (stereo not given),-11.9% [at 9.23 µM],,
N#CCc1ccc(O)cc1O[C@@H]1O[C@H](CO)[C@@H](O)[C@H](O)[C@H]1O,1.73%,,
CC(C)CNC(=O)/C=C/CCCCc1ccc2c(c1)OCO2,3.35%,,
CC(C)C1=CC2=CCC3[C@](C)(CCC[C@@]3(C)C(=O)O)C2CC1=O (stereo not given in full),,inactive,
CCc1nc(C(N)=O)c(Nc2ccc(N3CCC(N4CCN(C)CC4)CC3)c(OC)c2)nc1NC1CCOCC1,,,1.13 µM (active) and 2.63 µM (active)
CO/N=C(/C(=O)N[C@@H]1C(=O)N2C(C(=O)O)=C(CSC(=O)c3ccco3)CS[C@H]12)c1csc(N)n1,,,inactive
C[C@@H]1CC[C@]2(C)C3(C)CC[C@@]2(OC3=O)[C@@]12C[C@H](c1ccoc1)OC2=O,-17.2%,,
CC1=CC[C@]2(C(=O)O[C@@H]3O[C@H](CO[C@@H]4O[C@H](CO)[C@@H](O[C@@H]5O[C@@H](C)[C@H](O)[C@@H](O)[C@H]5O)[C@H](O)[C@H]4O)[C@@H](O)[C@H](O)[C@H]3O)CC[C@]3(C)C(CCC4[C@@]5(C)C[C@@H](O)[C@H](O)[C@@](C)(CO)C5CC[C@]43C)C2C1C (stereo not given in full),,inactive [at 9.23 µM],
CN1C(=O)c2ccccc2-n2c(nc3ccccc3c2=O)[C@@]12O[C@H]2c1ccccc1,-5.41%,,
CC1(C)CC(=O)N(CCCCN2CCN(c3ncccn3)CC2)C(=O)C1,,inactive,
CO[C@@H](Cc1ccc(OCCc2nc(-c3ccccc3)oc2C)c2ccsc12)C(=O)O,-0.973%,,
CC(C)N(C[C@H]1O[C@@H](n2cnc3c(N)ncnc32)[C@H](O)[C@@H]1O)C1CC(CCc2nc3ccc(C(C)(C)C)cc3[nH]2)C1 (stereo not given in full),-18.1%,,

# — PubChem BioAssay (NCATS)
